Out of some 5,500 compounds screened, about 2,000 (36%) were called active. About 18% were inconclusive and are not listed. Rule as the data show it: active = normalized growth mostly below about 0.91 (no sharp cut-off); inconclusive = no clear call, values can overlap the other calls; inactive = mostly above about 0.92. The list shows a part of the results.
Experiment: chemical genetic growth profiling, strain panel (AID 1159580);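 also: tested at 20 µM; growth read once vehicle control cultures reached saturation at 30 °C; 1 = growth at the plate median or of vehicle wells; lower values mean less growth of the strain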
Conditions: growth OD

Measured: normalized growth

C=CCCCCCCCCCCCC(O)CC(O)CO (stereo not given)
inactive: S. cerevisiae deletion strains, locus YMR307W, strain GAS1, active compounds read low 0.792 | S. cerevisiae deletion strains, locus YNL067W, strain RPL9B, active compounds read low 0.903 | S. cerevisiae deletion strains, locus YNL071W, strain lat1, active compounds read low 0.989 | S. cerevisiae deletion strains, locus YNL128W, strain TEP1, active compounds read low 0.924 | S. cerevisiae deletion strains, locus YNL153C, strain GIM3, active compounds read low 0.979 | S. cerevisiae deletion strains, locus YNL209W, strain ssb2, active compounds read low 1 | S. cerevisiae deletion strains, locus YNL248C, strain rpa49, active compounds read low 0.993 | S. cerevisiae deletion strains, locus YNL250W, strain rad50, active compounds read low 0.939 | S. cerevisiae deletion strains, locus YNL271C, strain bni1, active compounds read low 0.953 | S. cerevisiae deletion strains, locus YNL322C, strain KRE1 (second series), active compounds read low 0.981 | S. cerevisiae deletion strains, locus YNL322C, strain KRE1, active compounds read low 0.979 | S. cerevisiae deletion strains, locus YNR049C, strain mso1, active compounds read low 0.995 | S. cerevisiae deletion strains, locus YNR052C, strain pop2, active compounds read low 0.946 | S. cerevisiae deletion strains, locus YOL006C, strain TOP1, active compounds read low 0.808 | S. cerevisiae deletion strains, locus YOL012C, strain htz1 1.72 | S. cerevisiae deletion strains, locus YOR001W, strain rrp6, active compounds read low 0.998 | S. cerevisiae deletion strains, locus YOR069W, strain VPS5, active compounds read low 0.978 | S. cerevisiae deletion strains, locus YOR070C, strain gyp1, active compounds read low 0.992 | S. cerevisiae deletion strains, locus YOR080W, strain dia2, active compounds read low 0.998 | S. cerevisiae deletion strains, locus YOR083W, strain WHI5, active compounds read low 0.965 | S. cerevisiae deletion strains, locus YOR106W, strain vam3, active compounds read low 1.02 | S. cerevisiae deletion strains, locus YOR136W, strain idh2, active compounds read low 0.935 | S. cerevisiae deletion strains, locus YOR144C, strain elg1, active compounds read low 0.982 | S. cerevisiae deletion strains, locus YOR265W, strain rbl2, active compounds read low 1 | S. cerevisiae deletion strains, locus YOR270C, strain vph1, active compounds read low 1.01 | S. cerevisiae deletion strains, locus YOR290C, strain snf2, active compounds read low 0.93 | S. cerevisiae deletion strains, locus YOR316C, strain cot1, active compounds read low 0.977 | S. cerevisiae deletion strains, locus YPL051W, strain arl3, active compounds read low 0.999 | S. cerevisiae deletion strains, locus YPL055C, strain LGE1, active compounds read low 0.843 | S. cerevisiae deletion strains, locus YPL078C, strain atp4, active compounds read low 0.986 | S. cerevisiae deletion strains, locus YPL106C, strain sse1, active compounds read low 1.01 | S. cerevisiae deletion strains, locus YPL240C, strain hsp82, active compounds read low 1 | S. cerevisiae deletion strains, locus YPL241C, strain CIN2, active compounds read low 0.987 | S. cerevisiae deletion strains, locus YPR119W, strain clb2, active compounds read low 0.989 | S. cerevisiae deletion strains, locus YPR141C, strain kar3, active compounds read low 1 | S. cerevisiae deletion strains, locus YPR163C, strain tif3, active compounds read low 0.95 | S. cerevisiae deletion strains, locus YPR167C, strain met16, active compounds read low 0.964 | S. cerevisiae deletion strains, strain wtn01, active compounds read low 0.904
active: S. cerevisiae deletion strains, locus YNL233W, strain BNI4, active compounds read low 0.834 | S. cerevisiae deletion strains, locus YNL298W, strain CLA4, active compounds read low 0.907 | S. cerevisiae deletion strains, locus YNL307C, strain MCK1, active compounds read low 0.499 | S. cerevisiae deletion strains, locus YOL147C, strain pex11, active compounds read low 0.778 | S. cerevisiae deletion strains, locus YOR061W, strain CKA2, active compounds read low 0.635 | S. cerevisiae deletion strains, locus YOR184W, strain ser1, active compounds read low 0.719 | S. cerevisiae strains, strain wild type, active compounds read low 0.861
